Publication PMC7819943, “Rice protein-binding microarrays: a tool to detect cis-acting elements near promoter regions in rice”
The full ranking holds about 39,000 sequences; the median of “fluorescence intensity (a.u.)” is about 4,300, and the highest 2% start at about 39,000. The full list was thinned out, with the highest values kept by preference.

Target: T1, OsSMF1 (Oryza sativa, UniProt Q6ZLB0 1-436)
T1 sequence: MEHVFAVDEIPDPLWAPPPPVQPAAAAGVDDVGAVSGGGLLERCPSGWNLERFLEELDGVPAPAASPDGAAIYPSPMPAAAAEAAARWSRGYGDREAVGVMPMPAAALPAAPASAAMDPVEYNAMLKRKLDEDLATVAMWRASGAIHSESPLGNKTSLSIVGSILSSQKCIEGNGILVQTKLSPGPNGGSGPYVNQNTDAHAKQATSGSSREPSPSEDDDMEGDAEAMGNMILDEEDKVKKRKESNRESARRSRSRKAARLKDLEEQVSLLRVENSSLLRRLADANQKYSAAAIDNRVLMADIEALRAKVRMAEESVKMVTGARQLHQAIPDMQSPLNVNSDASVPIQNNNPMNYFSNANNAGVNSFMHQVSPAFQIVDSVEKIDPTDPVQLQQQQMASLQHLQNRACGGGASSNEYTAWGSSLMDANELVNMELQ
Test: protein-binding microarray (RPBM); PBS, 2% BSA, 51.3 ng/ul salmon testes DNA, 50 uM zinc acetate, 200 nM TF, 25 C, 1 h; high values mean tight binding
Conditions: protein: recombinant; tags: N-terminal polyhistidine and DsRed monomer fusion (pET32a); chain copies: 2; label: CyDye5-dUTP incorporated in the synthesized complementary strand; 3' TTTTT single-stranded linker to array surface; dsDNA, one strand shown
Summary of the method: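 For the binding signal, per-feature fluorescence intensity was read in arbitrary units on an Axon 4000B scanner. Before scanning, a 2% BSA-blocked custom Agilent array made double-stranded with Cy5-dUTP was washed after 1 h at 25 °C with 200 nM protein and 50 µM zinc acetate. The proteins were Ni–NTA-purified transcription factors with N-terminal polyhistidine and DsRed fusions, expressed in E. coli BL21-CodonPlus.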

Sequence | binding signal
AGAAGTATTTCTGCGTCATTGTTGGAAATTATATTTCTAGCGGAGTCACCTAGTGCAG | 3650 fluorescence intensity (a.u.)
TTCTCCCTCTACTATTGCTGACGCCACCAACGCCCATGTGCGGAGTCACCTAGTGCAG | 13500 fluorescence intensity (a.u.)
CGGCGTGGCCGCTGCGTCACGGGCGACTGCGCCAGCGTGCCGGAGTCACCTAGTGCAG | 5890 fluorescence intensity (a.u.)
ATGATCAGATACACACTCTGGCTTGGCTTGTAGCTGCAACCGGAGTCACCTAGTGCAG | 50400 fluorescence intensity (a.u.)
AAATGTCTCCCAAAACCTCAAAATTGAGTTCCATTATGAACGGAGTCACCTAGTGCAG | 61600 fluorescence intensity (a.u.)
ATCGTGATGCAAATGTCGAACTTGGAAGATATCCATGGATCGGAGTCACCTAGTGCAG | 39000 fluorescence intensity (a.u.)
CGCGGCGCGCACACGCCATGCCGGCATGCCGTGGCATACCCGGAGTCACCTAGTGCAG | 3990 fluorescence intensity (a.u.)
AGCAAAATCTACGCGATGACGCCACGTGACATGACATCGCCGGAGTCACCTAGTGCAG | 5840 fluorescence intensity (a.u.)
TGTTTGTAAAGTAGAGCGTGCATGTGTGCGTTCTTAAGGTCGGAGTCACCTAGTGCAG | 3590 fluorescence intensity (a.u.)
CATAGATCTTTTGACTAGGTTTTCGTTCCACGTGGCATCACGGAGTCACCTAGTGCAG | 12900 fluorescence intensity (a.u.)
ACCACCACCACCACCATCGCACTCCCAACTCCCAAGCCGCCGGAGTCACCTAGTGCAG | 3760 fluorescence intensity (a.u.)
AAAATTTATTCATCCATCGTCATAATTTTAATTATATGCACGGAGTCACCTAGTGCAG | 4150 fluorescence intensity (a.u.)
GTAATTAAATTAAATTAAATTGATTAATACCAACCCTGGTCGGAGTCACCTAGTGCAG | 24500 fluorescence intensity (a.u.)
GGTCTTGGTAGCCACCGTGTACGGCCTCTGCGGCATGCAGCGGAGTCACCTAGTGCAG | 3770 fluorescence intensity (a.u.)
GCGGGGTTGGAGGAGGAGGAGGTGGTGGTGGTGGTGGTGGCGGAGTCACCTAGTGCAG | 4860 fluorescence intensity (a.u.)
TTTAGATGGCGGTTTTGGCTGACGTGGCACATATGTGGCTCGGAGTCACCTAGTGCAG | 33100 fluorescence intensity (a.u.)
AACCACGTATGCGCCACGTCATCCAAAACCGCCTTCAAAACGGAGTCACCTAGTGCAG | 14400 fluorescence intensity (a.u.)
GCTACATTTTCGTCGACGTACGTCAGTGACACATGAACTACGGAGTCACCTAGTGCAG | 4800 fluorescence intensity (a.u.)
TCGGCATGGGCGGTGGCGCTGGCGCGTCCTCCGATCCCGTCGGAGTCACCTAGTGCAG | 19900 fluorescence intensity (a.u.)
TGTAAGCATCAGCATGTCAAGGTTAACACCTCACTATCTCCGGAGTCACCTAGTGCAG | 4630 fluorescence intensity (a.u.)
ACTAGGATGTCACAACAGCCAAACCATCCATATACTGCCACGGAGTCACCTAGTGCAG | 3170 fluorescence intensity (a.u.)
GATGGCGGTTTTGCTGATGTGGCGTTGACGTGCCGACCCGCGGAGTCACCTAGTGCAG | 13200 fluorescence intensity (a.u.)

Sequence | binding signal
ATTAGTATTCCCTCCCATCATTAATATATGACGTTAGTGTCGGAGTCACCTAGTGCAG | 4550 fluorescence intensity (a.u.)
GTCGTGCTAGCTCGATCCATTTCCTACGTGTGCACCAAACCGGAGTCACCTAGTGCAG | 5810 fluorescence intensity (a.u.)
ATATGTGGGTCTCATGCTGACTCATCCGCCACGTCAGATACGGAGTCACCTAGTGCAG | 42600 fluorescence intensity (a.u.)
ATTCAGTGCAGCAGCTGCAGGCCAAGCAGGCAGCACAGCACGGAGTCACCTAGTGCAG | 3610 fluorescence intensity (a.u.)
CTCCGATACGTATCCCGTACGTATCGCTATTTACTTCGATCGGAGTCACCTAGTGCAG | 4930 fluorescence intensity (a.u.)
ACACTCCAGCATAGTTAATGTTTACTGCTAGGAGGATTCACGGAGTCACCTAGTGCAG | 25600 fluorescence intensity (a.u.)
CCGACGAGGACGAGGCGGCGTGGTCGAAGCCGGCGGTCGGCGGAGTCACCTAGTGCAG | 42500 fluorescence intensity (a.u.)
GGGTTGTGGTTGTTGTACGTTGTTGTTGACGGCGATGGTTCGGAGTCACCTAGTGCAG | 3460 fluorescence intensity (a.u.)
TATATATGCACCGAGACACATATGAATCATCACACGTCTTCGGAGTCACCTAGTGCAG | 3550 fluorescence intensity (a.u.)
AAGAGTCGGGTTGTGCTGACCCAAAAGCACGACAGCCCATCGGAGTCACCTAGTGCAG | 3250 fluorescence intensity (a.u.)
TTATAACACAAAACACATATGAAGCGCACTCTACCACGCACGGAGTCACCTAGTGCAG | 32200 fluorescence intensity (a.u.)
GCTCTTGAGAATGTTGCTGAGTTGTCAGCTCTCTCCACCCCGGAGTCACCTAGTGCAG | 15700 fluorescence intensity (a.u.)
TTCTAATTACTATTTAAGCTTATCCTAATTAACTCACATGCGGAGTCACCTAGTGCAG | 3230 fluorescence intensity (a.u.)
TCATCTCATCTCTCCACGTCACCCGACTCCGACTCCGTGGCGGAGTCACCTAGTGCAG | 16900 fluorescence intensity (a.u.)
GAATTTACTTTAGCGGAGATTGAGCACTTTGTGGACCCAGCGGAGTCACCTAGTGCAG | 52400 fluorescence intensity (a.u.)
GGGAGGACGAAGGAACGCCAATACCGACATTGCTCAAGCTCGGAGTCACCTAGTGCAG | 65300 fluorescence intensity (a.u.)
TTGTCGCGATGTGCCCCTTCTACGGGGTGCCACGTCACATCGGAGTCACCTAGTGCAG | 39500 fluorescence intensity (a.u.)
AAGAAATCTCTTCATAGATCTCCTGATGAAAGAATTTAACCGGAGTCACCTAGTGCAG | 3730 fluorescence intensity (a.u.)
CTCCTCCGCCGCCGCCGCTCCCAGCCTGCACGCCGGCCGCCGGAGTCACCTAGTGCAG | 26200 fluorescence intensity (a.u.)
GGTTTAACCGTTTGGTAGCTGACATGTGCGCCTGGGCATACGGAGTCACCTAGTGCAG | 3380 fluorescence intensity (a.u.)
CGCATACCGGCCAGAAACACGACGGCGACGAGGTGCACTACGGAGTCACCTAGTGCAG | 41500 fluorescence intensity (a.u.)
